# Bioassay records: PubChem, National Center for Advancing Translational Sciences (NCATS)
# Most compounds without a hit are left out; they make up all but 9.4% or so of the library.
# ELG1 genotoxic – qHTS screen for small molecules that induce genotoxicity in human embryonic kidney (HEK293T) cells expressing luciferase-tagged ELG1; HEK293T ELG1-luciferase reporter, luminescence, 16 h; Potency, µM (top dose mostly 46 µM), for inactives: at the highest dose activity change, positive = activation, actives largely listed as activators; actives 1.3% (n = 330,000); AID 504466, 2011; note: % of control where 0% means no effect; nearly all actives have a fitted effect of over 60% in size
#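 HEK293T cells expressing luciferase-tagged ELG1 were treated with compound or DMSO for 16 hr at 37°C. Luciferase activity was then read after 30 min with ONE-Glo at room temperature; rising signal flags genetic stress.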
# FLuc counter – qHTS profiling assay for firefly luciferase inhibitor/activator using purifed enzyme and Km concentrations of substrates (counterscreen for miR-21 project) | actives 6.9% (n = 360,000) | Potency, µM (titrated, usually from 57.5 µM), for the others: at the top dose activity change, negative = inhibition, hits mostly inhibitors | purified FLuc, Km substrates, luminescence inhibition;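 note: plate controls were vehicle for no effect and reference inhibitor for full effect; nearly all actives have a fitted effect of over 55% in size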
# Target sequence (P08659 whole entry, looked up): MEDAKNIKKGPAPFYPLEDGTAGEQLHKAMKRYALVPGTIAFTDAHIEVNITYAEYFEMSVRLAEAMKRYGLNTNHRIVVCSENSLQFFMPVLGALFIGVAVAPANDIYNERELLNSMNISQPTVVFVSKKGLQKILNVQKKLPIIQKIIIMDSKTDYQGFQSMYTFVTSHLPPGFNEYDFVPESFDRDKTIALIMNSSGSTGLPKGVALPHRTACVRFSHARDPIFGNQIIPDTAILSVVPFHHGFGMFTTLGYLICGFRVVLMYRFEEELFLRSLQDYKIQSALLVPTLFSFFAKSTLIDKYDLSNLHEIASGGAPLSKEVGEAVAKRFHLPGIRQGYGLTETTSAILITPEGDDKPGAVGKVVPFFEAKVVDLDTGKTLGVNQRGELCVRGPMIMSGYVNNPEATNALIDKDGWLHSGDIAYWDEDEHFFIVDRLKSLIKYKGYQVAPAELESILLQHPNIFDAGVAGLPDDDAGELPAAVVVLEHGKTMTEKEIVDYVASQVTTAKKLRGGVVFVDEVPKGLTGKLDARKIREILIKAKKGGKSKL
#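 Purified P. pyralis luciferase (10nM final) with 10uM D-luciferin and 10uM ATP (Km levels) in 50mM Tris acetate pH 7.5, 10mM Mg acetate, 0.01% Tween-20, 0.05% BSA; qHTS 6-point titration, ~60 µM downward; luminescence read.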
# SMN2 splice enh – qHTS Assay for Enhancers of SMN2 Splice Variant Expression | actives 2.8% (n = 210,000) | Potency, µM (titrated, usually from 46.1 µM), without a hit: top-dose activity change, positive = activation, most hits filed as activators | HEK293 SMN2-luciferase splicing reporter, luminescence, 30-36 h; note: % of control where 0% means no effect; nearly all actives have a fitted effect of over 55% in size
#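 qHTS luciferase splicing reporter: luminescence rises when SMN2 exon 7 is included in transfected HEK293 cells. Compound exposure lasted 30-36 h at 37C, with 4.5 mM final sodium butyrate as control, followed by a ONE-Glo read.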
# Rab9 promoter act – qHTS Assay for Rab9 Promoter Activators. actives 2.8% (n = 320,000). Potency, µM (titrated, usually from 9.22 µM), inactives show top-dose activation, negative = inhibition, usual class: activators. Huh7 Rab9 promoter-luciferase reporter, luminescence, 24 h; note: % of control where 0% means no effect; nearly all actives have a fitted effect of over 60% in size
#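 Cells were plated at 1500 per well in reduced-serum medium with 10% FBS and left 2 h. Compound in DMSO was then added for 24 h at 37 °C. Reporter signal was read by luminescence after 10 min with luciferase detection reagent.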
# NPC1 promoter act – qHTS Assay for NPC1 Promoter Activators; Huh7 NPC1 promoter luciferase reporter, 24 h; Potency, µM (highest dose often 9.22 µM), for the others: at the top dose activation, usual class: activators; actives 2.4% (n = 320,000); note: % of control where 0% means no effect; nearly all actives have a fitted effect of over 60% in size
#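 Stably transfected Huh7 (NPC1 promoter→luciferase), 1500 cells/well in Opti-MEM + 10% FBS, 2 h settle, then compound 24 h at 37 °C. Luminescence after 10 min with Amplite reagent.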
# ELG1 DNA repair – qHTS screen for small molecules that inhibit ELG1-dependent DNA repair in human embryonic kidney (HEK293T) cells expressing luciferase-tagged ELG1; HEK293T ELG1-luciferase reporter, luminescence, 16 h; DNA damage induced by 5-fluorouridine; Potency, µM (top dose mostly 46.1 µM), for the others: at the top dose activity change, negative = inhibition, usual class: inhibitors; actives 2.3% (n = 330,000); AID 504467, 2011; note: % is set by controls: 0 for no effect and ±100 for the full control effect; nearly all actives have a fitted effect of over 55% in size
#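 HEK293T cells expressing luciferase-tagged ELG1 (2,000/well) received 5-Fluorouridine plus compound or DMSO for 16 hr at 37 °C. Luciferase was read by ONE-Glo luminescence after 30 min at room temperature.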
# * marks the source's active call; other numbers are inactive results; ? = inconclusive; nt = no result given; [ ] = another dose, or the depositor's remark. Calls come from the whole dose curve; as a rule, active = well fitted curve in the direction sought with a large enough effect; inconclusive = small, poorly fitted or top-dose-only effect, or another doubt; inactive = no such curve, though single readings can be large; an effect the other way counts as inactive or inconclusive. Potency is the fitted concentration of half-maximal effect.
SMILES,ELG1 genotoxic,FLuc counter,SMN2 splice enh,Rab9 promoter act,NPC1 promoter act,ELG1 DNA repair
CCOC(=O)c1sc(NCCNc2nc(C)c(C(=O)OCC)s2)nc1C,1%,1%,14%,-2%,-4%,-2%
N=c1c2c(n(Cc3ccc([N+](=O)[O-])cc3)c3c1CCC3)CCCC2,-11%,2%,-39%,-6%,-7%,8.2µM*
CCCc1ccc2oc(C(=O)N(C)Cc3nccs3)c(C)c2c1,23µM*,15µM*,nt,?,?,?
Cc1ccc(/C=C2\SC(=S)N(CCCC(=O)Nc3cccc(C(=O)O)c3)C2=O)cc1,9%,3%,nt,15%,3%,8%
COc1ccc([C@@H]2[C@@H](O)[C@H](O)[C@@H](C)N2C)cc1OC,nt,nt,9%,nt,nt,nt
C=C1CC[C@H](O)C/C1=C/C=C1\CCC[C@]2(C)C([C@H](C)CC[C@@H](O)C(C)(C)O)CC[C@@H]12 (some centres not stated),nt,nt,-4%,nt,nt,nt
CCOc1ccc(-c2nc(Cn3c(=O)cc(-c4ccccc4)c4c(C)nn(C)c43)c(C)o2)cc1,nt,-4%,nt,nt,nt,nt
CC(=O)Oc1ccc(NC(=O)CSc2ccccc2)cc1,15µM*,?,?,18%,28%,?
Cc1cc(C(=O)N2CCN(S(C)(=O)=O)CC2)sc1-c1ccccc1,6%,6%,-14%,-4%,-3%,7%
CC(OC(=O)C1CC(=O)N(Cc2ccco2)C1)C(=O)Nc1cccc(C#N)c1 (configuration not stated),1%,-1%,nt,2%,-1%,16%
COc1ccc(NC(=O)CSc2nc(-c3cccs3)cc(C(F)(F)F)n2)cc1OC,nt,-1%,nt,nt,nt,nt
Cc1c(CC(=O)N[C@H](C(=O)O)C(C)C)c(=O)oc2cc3c(cc12)CCC(C)(C)O3,?,11µM*,nt,1.8µM*,2.8µM*,?
Cc1ccc2nc(-c3ccc4c(c3)OCCO4)cn2c1,?,0.067µM*,nt,-37%,-32%,?
Cc1ccc(Cc2cn3cc(-c4ccccc4)nc3s2)cc1,nt,0.15µM*,2.8µM*,nt,nt,nt
Cc1c(C)c(C)c2[nH]c(-c3ccc4c(c3)OCO4)nc2c1C,-10%,4.8µM*,nt,17%,19%,8%
NCCSCCc1ccccc1,nt,nt,-10%[9.22 µM],nt,nt,nt
CCOc1ccc2[nH]c3c(NCCN(C)C)ncnc3c2c1,1%,0%,nt,7%,2%,14%
COc1cc(F)c(C2=CC(=O)C[C@H](c3ccc4c(c3)OCO4)C2)cc1F,1%,3%,nt,2%,0%,16µM*
CCN(CC)C(=O)Cn1cc(C(=O)C(=O)Nc2ccc3c(c2)OCCO3)c2ccccc21,-1%,3.4µM*,nt,?,30%,?
CCC(C)n1c(/C=C/c2ccccc2)nc2ccccc21 (configuration not stated),0%,12µM*,13%,3%,-2%,1%
FC(F)(F)c1nc(SCc2ccc(Cl)cc2)n[nH]1,nt,nt,-14%[9.22 µM],nt,nt,nt
O=C(CC1Nc2ccccc2NC1=O)c1ccccc1 (configuration not stated),9.2µM*,3µM*,13µM*,2.5µM*,?,?
CNC(=O)Nc1ccc(Cl)cc1,-1%,?,1%,4%,-1%,28%
CCC(=O)c1cc(-c2nc3ccccc3n2C)n(C)c1,5%,-2%,9%,-4%,1%,4%
Oc1ccc(NCc2ccccc2OCc2ccc(Cl)cc2)cc1,nt,21µM*,22µM*,nt,nt,nt
SMILES,ELG1 genotoxic,FLuc counter,SMN2 splice enh,Rab9 promoter act,NPC1 promoter act,ELG1 DNA repair
Cc1cccc(C)c1NC(=O)c1csc2c1CCCC2,nt,-3%,-4%,nt,nt,nt
Cc1ccc(NC(=O)CNC(=O)c2ccco2)cc1,17%,?,nt,4µM*,?,?
C=CCNC(=O)N1CCCC(C(=O)c2cccc(OC(C)C)c2)C1 (configuration not stated),?,17µM*,nt,3.5µM*,?,?
COc1ccc(-c2csc3ncnc(N4CCN(S(=O)(=O)c5ccc(Cl)s5)CC4)c23)cc1,-9%,0%,nt,0%,-2%,8.2µM*
O=C(NNc1nc(-c2ccccc2)cs1)c1ccco1,11%,?,23%,0%,3%,?
C/C(=N/NS(=O)(=O)c1ccc(C)cc1)c1cccc(NC(=O)c2cccc(Cl)c2)c1,-11%,17µM*,-13%,-5%,-1%,-5%
CCc1ccc(NC(=O)CSc2ncc(S(=O)(=O)c3cc(C)ccc3C)c(=O)[nH]2)cc1,nt,9.5µM*,-3%,nt,nt,nt
CCOC(=O)c1ccc(-c2ccc(/C=N/NC(=O)c3cncc(Br)c3)o2)cc1,?,2%,nt,0.71µM*,1.3µM*,?
COc1ccc(N2C(=O)c3ccccc3NC2c2ccc(OC)c(CSc3ccccn3)c2)cc1 (configuration not stated),?,?,?,25%,?,0%
CC[n+]1c(/C=C/N(C)c2ccccc2)n(-c2ccccc2)c2ccc(-c3nc4ccccc4s3)cc21,-41%,-16%,nt,-49%,-41%,4.1µM*
CC(C)CC(=O)Nc1ccc(C(=O)COC(=O)C2CCC2)cc1,10%,8.5µM*,nt,-6%,-5%,-2%
Oc1ccc2ccccc2c1CNc1ccc(Br)cc1,3%,-7%,nt,-5%,-3%,10%
Cc1cccnc1CN1CCN(C(=O)c2cc(COc3ccc4ncccc4c3)on2)CC1,-10%,4%,nt,-23%,-22%,?
O=[N+]([O-])c1ccc2nc(-c3ccccc3)n(OCc3ccc(Cl)cc3)c2c1,0%,?,-22%,5%,2%,22%
Clc1ccc(-c2nc(-c3cc4cc(Cl)ccc4o3)cs2)cc1,0%,-2%,nt,-7%,14%,1%
Clc1ccc(-c2nnc(-c3ccc(Br)cc3)c(N3CCSCC3)n2)cc1,-5%,-2%,-8%,-5%,-1%,?
O=S(=O)(NCC(c1ccco1)S(=O)(=O)c1cccs1)c1ccc(Cl)cc1 (configuration not stated),nt,-3%,nt,nt,nt,nt
CCOc1ccc(-c2cnc(NCc3ccc(OC)cc3OC)n2C)cc1,nt,3%,0%,nt,nt,nt
Cc1nnc(NC(=O)Oc2ccccc2)s1,2%,0%,6%,-1%,2%,10%
O=C(NNc1nc(-c2ccc(Cl)cc2)cs1)c1ccco1,1%,24µM*,19%,25%,14%,?
NS(=O)(=O)c1ccc(NC(=O)COC(=O)C2CCCCC2)cc1,1%,?,1%,-3%,1%,9%
COCCn1c(=S)[nH]c2cc(C(=O)N3CCC(C(N)=O)(N4CCCCC4)CC3)ccc2c1=O,5%,0%,nt,6%,0%,-2%
CCc1ccc(C(=O)Nc2nc(C)cs2)s1,?,0.95µM*,nt,-16%,-12%,?
